Data: PubChem BioAssay (NCI)
This is part of a sample that, as a whole, favours compounds with a hit. Of some 79,000 tested, about 15% had one in any assay. Calls of active or inactive are those of the source. Cut-off read from the data, not from the text of the source: active = growth inhibition above about 70%; inactive = the rest.

Assay: NCI Yeast Anticancer Drug Screen. Data for the mec2-1 strain (AID 157)
Details: S. cerevisiae mec2-1 strain, stronger effect = higher value
Experimental: Growth inhibition of yeast strains with defined genetic alterations is measured as a screen for potential anti-cancer activity. Selected strains with alterations in DNA damage repair or cell cycle control were exposed to compounds and growth inhibition was measured relative to vehicle treated controls. The strain used in this assay is mec2-1

[1] = at 5.0 µM (retest, dose inferred, filed as 0.5)
[2] = at 50.0 µM (retest, dose inferred, filed as 5.0)

Measured: growth inhibition

Cc1cc2c3ccccc3c3ccccc3c2nn1
inactive: at 1.2 µM 2% | at 3.7 µM 0% | [1] -46% | at 11.0 µM 10% | at 33.0 µM 7% | [2] -15% | at 50.0 µM 21.8% | at 100.0 µM 12%

CCCCCCC(O)CNCc1ccnc2ccc(OC)cc12 (stereo not given)
inactive: at 1.2 µM 4% | at 3.7 µM 13% | [1] 7% | at 11.0 µM 15% | at 33.0 µM 29% | [2] 43% | at 50.0 µM 53.4% | at 100.0 µM 46%

OC(CCNCc1ccccc1)c1ccc2ccccc2c1 (stereo not given)
inactive: at 1.2 µM -1% | at 3.7 µM 10% | [1] 15% | at 11.0 µM 22% | at 33.0 µM 47% | at 50.0 µM 37.9% | at 100.0 µM 58%
active: [2] 76%

CC[N+]1(C)CCC(O)(c2ccc(OC)cc2)C(C(=O)c2ccc(OC)cc2)C1 (stereo not given)
inactive: at 1.2 µM -63% | at 3.7 µM -56% | [1] 7% | at 11.0 µM -69% | at 33.0 µM -61% | [2] 23% | at 50.0 µM 14.8% | at 100.0 µM -74%

CCN(CC)CCNc1ccc2ncn3c4cc(OC)c(OC)c(=O)c4c(O)c1c23
inactive: at 1.2 µM -2% | at 3.7 µM -1% | [1] -3% | at 11.0 µM 0% | at 33.0 µM 8% | [2] -12% | at 50.0 µM 23.5% | at 100.0 µM 11%
